AddAB inh: less growth of phage-infected E. coli with AddAB. inhibition, % at 11.9 µM. AID 435030. 0.29% of 330,000 active. E. coli expressing H. pylori AddAB, absorbance growth; in the data active = inhibition above about 12%
phage Ecoli inh: E. coli growth loss with phage present; inhibition, % at 11.9 µM; 0.26% of 360,000 active; growth absorbance; in the data active = inhibition above about 11%
E coli growth-1: E. coli growth inhibition; AID 1053175; Escherichia coli growth, OD600, 23 h; active compounds read low; OD600 absorbance (no concentration beside the values); 0.21% of 330,000 active;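 active = OD600 absorbance below the run mean of sample wells minus 3.6 SD, in any replicate, cut at about 0.56 in these data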
E coli growth-2: counter-screen for AddAB inhibitors: E. coli growth inhibition. E. coli V3065 growth, OD600 absorbance, 18 h. inhibition, % at 11.9 µM. 0.27% of 330,000 active. AID 449728;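 active = inhibition above the campaign's mean inhibition across all tested compounds plus 3 SD, cut at about 9.9% in these data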;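 also: uninfected addAB+ strain grown without phage in ampicillin broth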
Tat transport: inhibitors of E. coli Tat protein transport; 0.036% of 340,000 active; E. coli MC4100 TorA-mCherry Tat export, fluorescence; inhibition, % at 10 µM; AID 488895;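 active = mean replicate inhibition at least 50% and at least half of replicates individually reaching 50%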;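 also: exported cargo escapes ClpAP degradation while cytoplasmic cargo is degraded and loses fluorescence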
Numbers stand for hits. A selection: hits, their analogues and other compounds. The true share with any hit is near 0.5%.

What do the screens show for `O=c1c2ccccc2nc(/C=C/c2ccc([N+](=O)[O-])cc2)n1CCCO`?
AddAB inh: inactive; phage Ecoli inh: inactive; E coli growth-1: inactive; E coli growth-2: inactive; Tat transport: inactive

What do the screens show for `O=C(Nc1ccc(Cl)cc1)NN1CCCCCC1`?
phage Ecoli inh: inactive; E coli growth-1: inactive; Tat transport: inactive

Results for O=C(CN1C(=O)CSc2ccccc21)NN=Cc1ccco1 ?
E coli growth-1: inactive

How did CC(C)OC(=O)C(=Cc1ccc2c(c1)c1ccccc1n2C)NC(=O)c1ccccc1 do in these assays?
E coli growth-1: inactive

What do the screens show for `Cc1c(NC(=O)COc2ccc3ccccc3c2)c(=O)n(-c2ccccc2)n1C`?
AddAB inh: inactive; phage Ecoli inh: inactive; E coli growth-1: 0.52; E coli growth-2: inactive

How did CCCc1nc2ccccc2c(=O)n1N=Cc1ccc(O)cc1O do in these assays?
E coli growth-1: inactive

What do the screens show for `NC(=O)CCC(NC(=O)c1ccc(F)cc1)C(=O)OCC(=O)NCc1ccc(F)cc1` (stereo not drawn)?
E coli growth-1: inactive

What do the screens show for `Cc1ccc2[nH]c3c(NCc4ccccc4)ncnc3c2c1`?
phage Ecoli inh: inactive; E coli growth-1: 0.464

Results for CC(=O)CC(O)CC(=O)C1OC(=O)CCC=CCc2ccccc21 (stereo not drawn) ?
E coli growth-1: inactive

Results for O=C(Nc1cccnc1)Nc1ccc(F)c(Cl)c1 ?
AddAB inh: inactive; phage Ecoli inh: inactive; E coli growth-1: 0.535; E coli growth-2: inactive; Tat transport: inactive

What do the screens show for `Oc1ccc(C=NNC(=S)Nc2cccnc2)cc1`?
E coli growth-1: inactive

What do the screens show for `COc1ccc(C(=O)NNC(=O)c2ccc3ccccc3c2O)cc1`?
AddAB inh: inactive; phage Ecoli inh: inactive; E coli growth-1: inactive; E coli growth-2: inactive; Tat transport: inactive

How did Cc1cc(C(=O)N/N=C/c2ccc(O)c(O)c2O)c(C)n1-c1ccccc1 do in these assays?
phage Ecoli inh: 20; Tat transport: inactive

What do the screens show for `COCc1cccc(C2=CC(=O)CC(c3ccc(OC)cc3)C2)c1` (stereo not drawn)?
E coli growth-1: inactive

Results for CC(C)N1CCc2c(sc(NC(=O)c3ccc(S(=O)(=O)N4CCc5ccccc54)cc3)c2C(N)=O)C1 ?
AddAB inh: inactive; E coli growth-1: inactive; E coli growth-2: inactive; Tat transport: 62

What do the screens show for `O=C(NC1=NCCS1)c1ccc(N2CCCC2=O)cc1`?
AddAB inh: inactive; phage Ecoli inh: inactive; E coli growth-1: 0.53; E coli growth-2: inactive; Tat transport: inactive

How did O=C(Nc1ccccc1)Nc1ncc([N+](=O)[O-])s1 do in these assays?
phage Ecoli inh: inactive; E coli growth-1: 0.362; Tat transport: inactive

Results for Cc1cn([C@H]2C[C@H](O)[C@@H](COS(=O)(=O)O)O2)c(=O)[nH]c1=O ?
AddAB inh: inactive; phage Ecoli inh: inactive; E coli growth-2: inactive; Tat transport: inactive

What do the screens show for `Cc1cc(C(=O)NN=C/C(Cl)=C/c2ccccc2)c(C)o1`?
E coli growth-1: inactive

Results for CN1CCN(C(c2cccs2)c2nnnn2Cc2ccc(F)cc2)CC1 (stereo not drawn) ?
AddAB inh: inactive; phage Ecoli inh: inactive; E coli growth-1: 0.45; E coli growth-2: inactive; Tat transport: inactive

How did CCC(=O)NC(c1cccs1)c1cc(Cl)c2ccccc2c1O (stereo not drawn) do in these assays?
AddAB inh: inactive; phage Ecoli inh: inactive; E coli growth-1: inactive; E coli growth-2: inactive; Tat transport: inactive

What do the screens show for `Cc1cc(C(=O)NN=Cc2ccc([N+](=O)[O-])s2)n[nH]1`?
E coli growth-1: 0.457

How did O=C(Nc1ccc(Cl)c(Cl)c1)Nc1ccccc1O do in these assays?
AddAB inh: inactive; phage Ecoli inh: inactive; E coli growth-1: 0.455; E coli growth-2: inactive; Tat transport: inactive

What do the screens show for `COc1ccc(C=NNC(=O)CC(=O)NCc2cccnc2)cc1`?
E coli growth-1: inactive
